Compounds with a hit are over-represented: about 15% of the library has one in this group of screens.
HCMV antiviral: human cytomegalovirus inhibition; HFF cells, HCMV-luciferase reporter, 72 h; hits give low values; activity change, negative = inhibition, % at 57.5 µM; 410,000 tested, 4.5% active; AID 1259415; in the data active = activity change below about -60%; inconclusive = no clear call, values can overlap the other calls; inactive = above about -39%
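Screen run at 2 compound doses on HFFs infected with reporter HCMV, MOI 1 PFU/cell. Luciferase activity from cell lysates at 72 h post infection gave inhibition relative to buffer-only and Salinomycin wells.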
Pf growth 96h: P. falciparum growth inhibition at 96 hour, primary screen for plastid delayed-death inhibitors; P. falciparum luciferase reporter growth, 96 h; Potency, µM (series often up to 28.7 µM), most hits filed as inhibitors; 320,000 tested, 6.9% active; AID 504834
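Two-generation exposure (96 h) targets delayed-death phenotype. Reporter parasites carrying integrated firefly luciferase, in red cells at 2% hematocrit and 0.05% parasitemia final, kept at 37 C, 5% CO2; luminescence loss indicates inhibition.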
Sm TGR block: blocks Schistosoma mansoni thioredoxin glutathione reductase; Q962Y6; purified TGR, DTNB reduction, TNB absorbance 405 nm; Potency, µM (titrated, usually from 114 µM), most hits filed as inhibitors; 360,000 tested, 3% active; AID 485364; also: nearly all actives have a fitted effect of over 60% in size
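First, TGR (20 nM dispensed) and NADPH were mixed with compound. Second, a 15 min room-temperature incubation followed. Third, further NADPH and then DTNB were added to start the reaction. Finally, TNB absorbance was monitored kinetically.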
Pf growth 48h: inhibits P. falciparum growth in the first generation, 48 h | 310,000 tested, 5.9% active | Potency, µM (series often up to 28.7 µM), hits mostly inhibitors | P. falciparum luciferase growth in erythrocytes, 48 h
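Growth was read as firefly luciferase luminescence after a 48 h, 37 C, 5% CO2 exposure of compounds to reporter-bearing P. falciparum cultures (0.1% parasitemia, 2% hematocrit final) in Albumax-supplemented RPMI 1640.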
SARS PLpro yeast: SARS-CoV PLP inhibition in yeast; S. cerevisiae expressing SARS-CoV PLpro, growth rescue; Potency, µM (doses to about 32.9 µM), most hits filed as activators; 330,000 tested, 0.19% active; calls by dose curve; also: nearly all actives have a fitted effect of over 55% in size
HCV inhibitor: blocks hepatitis C virus; Potency, µM (top dose mostly 41.8 µM), actives largely listed as inhibitors; AID 651820; Huh7.5.1 HCVcc-Cre infection, luciferase reporter, 44 h; 340,000 tested, 3.4% active
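Infectious HCV cell culture screen: compound-treated cells (1,000/well, pre-plated 4 h) are infected with HCVcc-Cre at roughly 0.5 moi and grown 44 h. Infection is quantified by luciferase signal after 15 min substrate incubation at room temperature.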
Large screens that a line does not name were inactive. Unless noted, calls follow the shape of the dose curve; as a rule, active = well fitted curve in the direction sought with a large enough effect; inconclusive = small, poorly fitted or top-dose-only effect, or another doubt; inactive = no such curve, though single readings can be large; an effect the other way counts as inactive or inconclusive.

COc1ccc(Nc2nc(N)c3cc(OC)c(OC)cc3n2)cc1	none (no result: Pf growth 96h, Pf growth 48h, SARS PLpro yeast, HCV inhibitor)
Cc1cccc(-n2c(N)cc(=O)nc2SCC(=O)Nc2ccccc2)c1	none (no result: Pf growth 48h)
CC(C)NC(=O)c1csc(C(O)c2cccc(N(C)C)c2)n1 (centres undefined)	HCMV antiviral -74.5 (no result: Pf growth 96h, Sm TGR block, Pf growth 48h, SARS PLpro yeast, HCV inhibitor)
O=C(Nc1cccc2nsnc12)c1ccc(-c2cccc(Cl)c2)o1	Sm TGR block 6.3µM
COc1ccc(C2=Nc3ccccc3NC(=O)C2N(Cc2ccc(F)cc2)C(=O)c2ccco2)cc1 (centres undefined)	none (no result: Pf growth 96h, Sm TGR block, Pf growth 48h, SARS PLpro yeast, HCV inhibitor)
Cc1c(C(=O)N2CCC[C@H]2CO)oc2c(F)cccc12	Pf growth 96h 15µM
CN(C)CCNc1ncnc2c1sc1nc(N3CCOCC3)c3c(c12)CC(C)(C)SC3	HCMV antiviral inconclusive, Pf growth 96h inconclusive, Pf growth 48h inconclusive, HCV inhibitor 10µM
C[C@@H]1CN([C@@H](C)CO)C(=O)CCCn2nncc2CO[C@H]1CN(C)C(=O)c1ccc2ccn(C)c2c1	none (no result: Pf growth 96h, Sm TGR block, Pf growth 48h, SARS PLpro yeast, HCV inhibitor)
CC1CC(C)CN(C(=O)/C=C/c2ccc([N+](=O)[O-])s2)C1 (centres undefined)	HCMV antiviral -87, Pf growth 96h 9.3µM, Sm TGR block 13µM, HCV inhibitor inconclusive
COc1ccc(OC)c(NC(=O)c2cc(-c3cc(C)ccc3O)n[nH]2)c1	Pf growth 96h 6.6µM, Pf growth 48h inconclusive
Cc1cccc(C)c1N1CCN(C(=O)Cn2cncn2)CC1	Sm TGR block inconclusive
CCn1c(=O)c2sccc2n2c(CCCC(=O)N3CCN(c4ccc(F)cc4)CC3)nnc12	HCMV antiviral inconclusive (no result: Pf growth 96h, Pf growth 48h, SARS PLpro yeast, HCV inhibitor)
Cc1ccc(OCC(=O)Sc2ccc(C)cc2)cc1	Sm TGR block 18µM (no result: Pf growth 48h)
CC1CC(NC2=NCCS2)CC(C)(C)C1 (centres undefined)	HCMV antiviral -66, Pf growth 96h inconclusive, Pf growth 48h inconclusive
CCOC(=O)C1=C(C)Nc2nc(SCC)nn2C1c1ccc(OC)cc1 (centres undefined)	Pf growth 96h 13µM
COc1ccc(C(=O)NCCN2CCCC2)cc1[N+](=O)[O-]	Pf growth 96h 2.62µM, Pf growth 48h inconclusive
COC(=O)C1=C(N)N(c2ccccc2C(F)(F)F)C2=C(C(=O)CCC2)C1c1ccc2c(c1)OCO2 (centres undefined)	HCMV antiviral inconclusive, Pf growth 96h 7.38µM, Pf growth 48h 3.7µM, HCV inhibitor inconclusive
COc1ccc(CN2CCNC(=O)C2CC(=O)NCc2csc(C)n2)c(F)c1 (centres undefined)	Sm TGR block inconclusive
COc1ccc(CCN2CC(C(=O)NCCc3ccccc3C)CCC2=O)cc1 (centres undefined)	none
COc1cccc(OC)c1C(=O)OCC(=O)N1CCC(Cc2ccccc2)CC1	HCMV antiviral -99.5 (no result: Pf growth 96h, Sm TGR block, Pf growth 48h)
CCN(C(=O)CSc1nnc(SC(C)C)s1)C1CCS(=O)(=O)C1 (centres undefined)	Pf growth 96h inconclusive
Nc1cccc2c(=O)c3ccccc3[nH]c12	Pf growth 96h 1.85µM, Pf growth 48h 1.85µM, HCV inhibitor inconclusive
O=C(c1cccs1)N1CCCC(c2nc3c(nnn3Cc3cccc(Cl)c3)c(=O)[nH]2)C1 (centres undefined)	Pf growth 48h inconclusive
COC(=O)C1=C(c2ccc(-c3ccccc3)c(F)c2)C[C@@H]2CC[C@H]1N2C(=O)N1CCC(O)CC1	HCMV antiviral inconclusive, Pf growth 96h inconclusive, Pf growth 48h inconclusive, HCV inhibitor inconclusive
Cc1ccc(C23CC4CC(CC(C(=O)NC(C)C(N)=O)(C4)C2)C3)cc1 (centres undefined)	HCMV antiviral inconclusive
Cc1cc(-c2ccccc2)c2ccc(NC(=O)C(C)(C)C)nc2n1	Pf growth 96h inconclusive, Pf growth 48h inconclusive
Cc1ccc(C)c(Cn2nnc3c(=O)[nH]c(C(=O)NCC4CCCO4)nc32)c1 (centres undefined)	Pf growth 96h inconclusive, Pf growth 48h inconclusive
Cc1cccc(-c2nc(CS(=O)CC(=O)N3CCc4ccccc4C3)c(C)o2)c1 (centres undefined)	Sm TGR block inconclusive, HCV inhibitor inconclusive (no result: HCMV antiviral, Pf growth 48h)
COCC(C)NC(=O)c1cc2cccc([N+](=O)[O-])c2[nH]1 (centres undefined)	Pf growth 96h inconclusive, Pf growth 48h 5.22µM
COc1ccc(-c2csc(C)n2)cc1	Pf growth 96h inconclusive
COc1ccc(-c2noc(N3CCC(C(=O)N4CCN(c5cccc(C)c5C)CC4)CC3)n2)cc1	none (no result: Pf growth 96h, Pf growth 48h, SARS PLpro yeast, HCV inhibitor)
O=C(C[n+]1cccc(C(=O)Nc2ccccc2)c1)c1ccc([N+](=O)[O-])cc1	HCV inhibitor 11µM
CSc1ccc(CN(C)CC(=O)Nc2c(F)cccc2F)cc1	HCV inhibitor inconclusive
COc1ccc(CCNC(=O)c2cc(S(=O)(=O)N3CCCCCC3)ccc2OC)cc1OC	Pf growth 96h 13µM, Pf growth 48h inconclusive, HCV inhibitor inconclusive
O=S(=O)(c1cccc2cccnc12)N1CCN(Cc2ccccc2)CC1	none
COc1ccc2c(O)c(-c3c(C)cc(C)cc3C)c(=O)[nH]c2c1	HCMV antiviral -63 (no result: Pf growth 96h, Sm TGR block, Pf growth 48h, SARS PLpro yeast)
Cc1ccc(-c2cc(C(=O)N3CCCc4ccccc43)no2)cc1	Pf growth 96h inconclusive, Pf growth 48h inconclusive (no result: Sm TGR block)
Cn1ncc(Oc2ccc([N+](=O)[O-])cc2)c(Cl)c1=O	HCMV antiviral -91
CCOc1ccccc1NC(=S)NC(=O)C1CC1	HCMV antiviral -63.6, Pf growth 96h inconclusive, Sm TGR block inconclusive, Pf growth 48h 5.22µM
Cc1ccc(S(=O)(=O)c2c(N)n(NC(=O)c3ccco3)c3nc4ccccc4nc23)cc1	Pf growth 96h inconclusive, Pf growth 48h inconclusive
CCN(CC)Cc1nc2c(c(=O)[nH]1)C1(CCCC1)Cc1ccccc1-2	Pf growth 96h 12µM, Pf growth 48h inconclusive, HCV inhibitor inconclusive
COc1ccc(/C=N/Nc2cc(N(C)C)nc(N(C)C)n2)cc1	Pf growth 96h 12µM, Pf growth 48h inconclusive, HCV inhibitor inconclusive
CC1Cc2ccccc2N1Cc1cc(=O)c(OCC(=O)Nc2ccccc2)co1 (centres undefined)	Pf growth 96h 10µM, Pf growth 48h 9.3µM, HCV inhibitor inconclusive
CCOC(=O)c1c(-c2cccc([N+](=O)[O-])c2)csc1N	HCMV antiviral inconclusive
CCCOc1ccc(/C=C/C(=O)Nc2ccc([N+](=O)[O-])cc2C)cc1OC	HCMV antiviral -96, Pf growth 48h inconclusive
Cc1[nH]c2ccccc2c1C(=O)C(=O)N(C)C1CCCCC1	Pf growth 96h 2.62µM, Pf growth 48h 2.62µM
COc1cccc2[nH]c3ccccc3c(=O)c12	Pf growth 96h inconclusive, Pf growth 48h inconclusive (no result: HCMV antiviral)
c1ccc(C[n+]2c(-c3ccccc3)csc2Nc2ccccc2)cc1	Pf growth 96h 9.3µM, Pf growth 48h inconclusive, HCV inhibitor inconclusive
COc1ccccc1C(CNC(=O)c1ccc(C)c(S(=O)(=O)N2CCCCC2)c1)N1CCCC1 (centres undefined)	Pf growth 96h 10.4µM, Pf growth 48h inconclusive
Nc1c2c(nc3ccccc13)CCCC2	Pf growth 96h 8.5µM, Pf growth 48h inconclusive, HCV inhibitor inconclusive
Nc1nonc1-n1nnc(C(=O)N/N=C/c2cccc(F)c2)c1-c1ccccc1	Pf growth 96h inconclusive, Pf growth 48h 5.2µM
Cc1cccc(CSc2ccc(-c3ccco3)nn2)c1	Sm TGR block inconclusive
CC(C)CNC(=O)Cn1nc(C(F)(F)F)c2c1CCCC2	Pf growth 96h 10µM
